# Bioassay records (PubChem)
# Shown are actives, neighbours in structure and some others; about 3% of the full set was active somewhere.
# SENP8 block-1: blocks human SENP8 cleavage of Nedd8 substrate; actives 0.64% (n = 360,000); inhibition, % at 20 µM; recombinant SENP8, Nedd8 substrate fluorescence; Q96LD8; in the data active = inhibition mostly above about 40%, no sharp cut-off; inactive = mostly below about 27%
# PPC-1+TRAIL kill: PPC-1 cancer cell killing with TRAIL present | PPC-1 cells + TRAIL, ATPLite viability luminescence | cell killing (% activity), % at 4 µM or 5 µM | actives 0.41% (n = 220,000);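 active = cell killing above 50% in the first pass at 4 µM, then a duplicate retest at 5 µM averaging 50% or more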;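 also: plate controls were cells with TRAIL plus DMSO for no effect and medium-only wells lacking cells for full effect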
# SENP6 block: blocks the human protease SENP6; inhibition, % at 10 µM; Recombinant SENP6 catalytic domain, aminoluciferin luminescence; actives 1.8% (n = 330,000); Q9GZR1;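 active = inhibition above about 50% at the single tested dose, limit read from the data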;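 also: plate controls were DMSO wells with enzyme for no effect and DMSO wells lacking enzyme for full effect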
# SENP8 block-2: inhibitors of human SENP8 protease; Q96LD8; purified SENP8, Z-RLRGG-aminoluciferin cleavage, luminescence; inhibition, % at 10 µM; actives 1.2% (n = 330,000); in the data active = inhibition above about 50%
# SENP7 inh: blocks the human protease SENP7 | inhibition, % at 5 µM | recombinant SENP7, Z-RLRGG-aminoluciferin luminescence, 40 min | Q9BQF6 | AID 434973 | actives 1.5% (n = 330,000);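 active = inhibition above about 50% at the single test dose, limit read from the data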;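 also: plate controls were DMSO with enzyme for no effect and no enzyme buffer wells for full effect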
# Target sequence (Q9BQF6 706-1050 limits assumed): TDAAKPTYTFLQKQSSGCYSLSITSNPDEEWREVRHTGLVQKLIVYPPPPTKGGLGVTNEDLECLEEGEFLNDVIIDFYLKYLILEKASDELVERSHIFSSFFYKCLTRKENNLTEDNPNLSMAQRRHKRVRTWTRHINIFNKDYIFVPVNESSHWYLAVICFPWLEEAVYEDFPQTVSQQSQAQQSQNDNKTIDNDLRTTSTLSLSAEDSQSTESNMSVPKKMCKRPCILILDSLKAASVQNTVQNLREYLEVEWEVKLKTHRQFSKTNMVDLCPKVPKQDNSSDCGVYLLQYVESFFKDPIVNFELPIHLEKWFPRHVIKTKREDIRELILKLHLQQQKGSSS
# TRAIL sens C8: sensitizes caspase-8 expressing cells to TRAIL. NB7+C8 cells + TRAIL, ATPlite viability luminescence. inhibition (viability loss, TRAIL sensitization), % at 10 µM. actives 1% (n = 360,000). AID 624354;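 active = compounds causing at least 50% loss of cell viability in the single-dose screen, relative to plate controls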
# PPC1 cytotox: PPC-1 cell cytotoxicity; shares compounds with PPC-1+TRAIL kill; PPC-1 viability, ATPlite luminescence, overnight; cytotoxicity, % at 5 µM; actives 50% (n = 1,200);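 active = reconfirmed compounds whose average cytotoxicity reaches 50% or more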;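 also: 0% = DMSO-treated cells and 100% = wells holding medium but no cells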
# SENP8 confirm: confirmation of human SENP8 protease inhibitors; inhibition, % at 12.5 µM; Recombinant SENP8, Z-RLRGG-aminoluciferin luminescence, 60 min; AID 488912; shares compounds with SENP7 inh; actives 40% (n = 6,200);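 active = mean inhibition across replicates above about 50%, limit read from the data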
# SENP6 conf: human SENP6 inhibition, confirmed; shares compounds with SENP7 inh; recombinant SENP6, Z-RLRGG-aminoluciferin luminescence; inhibition, % at 12.5 µM; actives 58% (n = 6,200); AID 488915
# SENP7 conf: confirmation of human SENP7 protease inhibitors; shares compounds with SENP7 inh; recombinant SENP7, Z-RLRGG-aminoluciferin luminescence, 40 min; inhibition, % at 12.5 µM; actives 69% (n = 6,200); AID 488917
# Casp3 SENP sel: inhibits human caspase-3 in SENP selectivity test; inhibition, % at 12.5 µM; shares compounds with SENP7 inh; AID 488918; actives 60% (n = 6,200); purified caspase-3, Z-DEVD-aminoluciferin luminescence, 60 min;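 active = mean inhibition above about 50%, limit read from the data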;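 also: plate controls were enzyme with DMSO for no effect and wells without caspase-3 for full effect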
# Target sequence (P42574 28-227 limits assumed): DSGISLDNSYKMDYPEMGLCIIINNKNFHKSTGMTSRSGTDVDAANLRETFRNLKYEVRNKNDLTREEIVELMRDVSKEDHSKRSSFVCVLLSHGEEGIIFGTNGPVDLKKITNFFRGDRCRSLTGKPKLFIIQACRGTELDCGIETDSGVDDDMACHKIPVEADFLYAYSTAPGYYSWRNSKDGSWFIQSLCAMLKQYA
# Luc interf: luminescence interference (SENP counter-screen); shares compounds with SENP7 inh; Pre-incubated SENP8/Z-RLRGG-aminoluciferin, luciferase luminescence interference; inhibition, % at 12.5 µM; actives 39% (n = 6,200); AID 488919;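 active = mean inhibition above about 50% when retested at one dose, limit read from the data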;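 also: plate controls were DMSO wells with completed reaction for no effect and substrate without enzyme for full effect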
# Starred values were filed as active, the others as inactive; i = inactive; . = not tested or not shown.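 The calls were made as follows, unless noted: active = mean inhibition above about 50% in the one-dose retest (limit read from the data); inactive = the rest.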
SMILES,SENP8 block-1,PPC-1+TRAIL kill,SENP6 block,SENP8 block-2,SENP7 inh,TRAIL sens C8,PPC1 cytotox,SENP8 confirm,SENP6 conf,SENP7 conf,Casp3 SENP sel,Luc interf
CCN1/C(=C/C=C/c2oc3ccc4ccccc4c3[n+]2CC)Oc2ccc3ccccc3c21,.,23,-6,16,14,.,18,.,.,.,.,.
Cc1ccc2nc(-c3ccc(NC(=O)C4CCCO4)cc3)[nH]c2c1 (configuration not stated),-268,65*,53*,8,40,57*,64*,45,41,68*,58*,45
Cc1ccc2nc(NC(=O)c3ccco3)sc2c1,-151,70*,92*,93*,96*,78*,64*,5,94*,101*,92*,58*
COc1ccc2nc(-c3cccc(N)c3)[nH]c2c1,-489,52*,77*,58*,82*,52*,52*,70*,71*,94*,88*,67*
CCN(CC)CCCNC1=C(Cl)C(=O)c2ccccc2C1=O,47*,37,75*,22,11,94*,36,41,67*,21,55*,3
c1ccc(-c2ncc(-c3ccn[nH]3)s2)cc1,-387,24,91*,83*,91*,43,.,84*,85*,98*,87*,59*
Cn1c(CNC(=O)Cc2ccc3c(c2)OCO3)nnc1SCc1ccccc1,8,-11,-6,3,3,-1,8,.,.,.,.,.
O=C(CSc1cn(CC(=O)N2CCOCC2)c2ccccc12)N1CCOCC1,10,.,-2,1,7,-22,.,.,.,.,.,.
Cc1occc1C(=O)O/N=C(\N)c1ccccc1,11,57*,94*,91*,93*,70*,55*,94*,95*,102*,98*,94*
O=C(c1cc([N+](=O)[O-])ccc1Cl)N1CCN(Cc2ccc3c(c2)OCO3)CC1,19,8,-9,1,5,-3,.,.,.,.,.,.
COc1ccc(OCC(=O)N/N=C(\C)c2ccc(OC)cc2)cc1,-1,10,3,-8,-6,2,.,.,.,.,.,.
CCOc1ccc(NC(=O)c2ccccc2O)cc1,5,68*,64*,36,38,58*,64*,55*,49,78*,64*,63*
O=C(NCc1ccco1)C1CC(=O)N(c2ccc(O)cc2)C1 (configuration not stated),18,-18,-11,0,1,2,8,.,.,.,.,.
COc1ccc(C(=O)Nc2ccc(C)cn2)c(OC)c1,10,88*,90*,90*,94*,91*,88*,93*,92*,100*,94*,91*
CC1CCCN(C2=C(Cl)C(=O)N(c3cccc(Cl)c3)C2=O)C1 (configuration not stated),18,19,12,2,-1,0,.,.,.,.,.,.
COC(=O)c1ccccc1NC(=O)Nc1ccc(C(=O)N2CCCC2)cc1,14,13,13,11,9,-4,.,.,.,.,.,.
O=C(Nc1nc(=O)c2ccccc2s1)c1ccccc1,19,26,60*,43,41,34,33,20,53*,17,27,11
Fc1ccccc1NC(=S)Nc1cccc2cnccc12,-250,-16,92*,87*,78*,3,-27,15,41,26,7,16
COc1ccc(OCC(=O)N/N=C(\CCC(=O)O)c2cccs2)cc1,26,14,4,-3,4,0,10,.,.,.,.,.
N/C(=N\OC(=O)c1ccccc1)c1ccccn1,4,43,96*,92*,98*,49,52*,97*,98*,102*,98*,95*
O=[N+]([O-])c1ccc(/C=C/c2ccc3ccccc3n2)cc1,4,64*,93*,91*,94*,74*,61*,64*,78*,94*,78*,14
COc1ccc(NC(=O)c2nc3ccccc3s2)cc1,9,36,95*,95*,97*,46,39,4,98*,102*,94*,75*
O=C(Nc1cccc(S(=O)(=O)C(F)F)c1)c1ccc(S(=O)(=O)N2CCOCC2)cc1,18,-4,-2,-2,4,21,-6,.,.,.,.,.
O=C1c2ccccc2C(=O)C1c1ccnc2ccccc12,28,86*,79*,85*,99*,90*,87*,84*,89*,100*,94*,21
c1ccc(Nc2ncnc3c2oc2ccccc23)cc1,-383,5,52*,14,36,18,1,10,7,56*,37,14
SMILES,SENP8 block-1,PPC-1+TRAIL kill,SENP6 block,SENP8 block-2,SENP7 inh,TRAIL sens C8,PPC1 cytotox,SENP8 confirm,SENP6 conf,SENP7 conf,Casp3 SENP sel,Luc interf
O=C(CSc1ccccn1)c1ccc2c(c1)OCO2,12,9,84*,54*,73*,-15,.,41,70*,92*,84*,75*
COc1ccc(-c2cc(=O)c3c(O)c(OC)c(O)cc3o2)cc1,6,64*,84*,83*,87*,70*,64*,90*,90*,99*,89*,55*
Cc1cc(/C=C2/C(=O)NN(c3ccccc3)C2=O)c(C)n1-c1cccc(O)c1,29,81*,80*,66*,65*,85*,83*,68*,73*,93*,67*,11
COc1ccc(/C=C/c2nc3ccccc3n2C)cc1,-433,93*,101*,96*,101*,88*,92*,100*,101*,103*,99*,97*
CCC(C)Sc1ccc(-c2nc3ccc(C)cn3c2NCc2ccccc2)cc1OC (configuration not stated),-494,.,0,0,-7,22,.,.,.,.,.,.
Cc1ccccc1NC(=O)c1ccc2c(c1)OCCO2,23,21,22,-3,0,-1,19,.,.,.,.,.
N#Cc1nc(-c2ccco2)oc1N1CCC(C(N)=O)CC1,-420,-4,-21,3,0,-6,-2,.,.,.,.,.
